Measured values published in the supplement of paper PMC8728848.
This is one part of a sample in which the strongest signals are shown more often than they occur.

Tests used:
Test in all cases: glycan array binding signal (z-score within array); higher = stronger binding
Conditions in all cases: glycan notation: IUPAC condensed, linker removed
[1] = target: Gal3S(b1-4)[Fuc(a1-3)]GlcNAc6S
Procedure, shortened: (§1)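 The binding signal is a Z-score computed within each array. Data were drawn from 3228 arrays in the Consortium for Functional Glycomics database, restricted to those with a known protein sequence. Scores were averaged over arrays of the same protein sequence at different concentrations or buffers, and over linkers, and negative values can be taken as non-binding.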

[2] = target: Gal3S6S(b1-4)GlcNAc6S
Procedure, shortened: as §1

[3] = target: Gal6S(b1-3)GlcNAc6S
Procedure, shortened: as §1

[4] = target: GalNAc(b1-3)Gal
Procedure, shortened: as §1

[5] = target: GalNAc(b1-4)GlcNAc
Procedure, shortened: as §1

[6] = target: Glc(a1-6)Glc(a1-6)Glc
Procedure, shortened: as §1

[7] = target: GlcNAc(b1-2)[GlcNAc(b1-4)]Man(a1-3)[GlcNAc(b1-4)][GlcNAc(b1-2)[GlcNAc(b1-6)]Man(a1-6)]Man(b1-4)GlcNAc(b1-4)[Fuc(a1-6)]GlcNAc
Procedure, shortened: as §1

[8] = target: GlcNAc(b1-2)[GlcNAc(b1-6)]Man(a1-6)[GlcNAc(b1-2)Man(a1-3)]Man(b1-4)GlcNAc(b1-4)[Fuc(a1-6)]GlcNAc
Procedure, shortened: as §1

[9] = target: GlcNAc(b1-3)Fuc
Procedure, shortened: as §1

[10] = target: GlcNAc(b1-3)Gal(b1-4)GlcNAc(b1-3)Gal(b1-4)GlcNAc(b1-2)[GlcNAc(b1-3)Gal(b1-4)GlcNAc(b1-3)Gal(b1-4)GlcNAc(b1-6)]Man(a1-6)[GlcNAc(b1-3)Gal(b1-4)GlcNAc(b1-3)Gal(b1-4)GlcNAc(b1-2)Man(a1-3)]Man(b1-4)GlcNAc(b1-4)[Fuc(a1-6)]GlcNAc
Procedure, shortened: as §1

[11] = target: GlcNAc(b1-3)Gal(b1-4)GlcNAc(b1-3)Gal(b1-4)GlcNAc(b1-3)Gal(b1-4)GlcNAc(b1-3)Gal(b1-4)GlcNAc(b1-2)Man(a1-3)[GlcNAc(b1-3)Gal(b1-4)GlcNAc(b1-3)Gal(b1-4)GlcNAc(b1-3)Gal(b1-4)GlcNAc(b1-3)Gal(b1-4)GlcNAc(b1-2)Man(a1-6)]Man(b1-4)GlcNAc(b1-4)GlcNAc
Procedure, shortened: as §1

[12] = target: Man(a1-2)Man(a1-6)[Man(a1-3)]Man(a1-6)[Man(a1-2)Man(a1-2)Man(a1-3)]Man
Procedure, shortened: as §1

[13] = target: Man(a1-3)[Man(a1-6)]Man(a1-6)[Man(a1-3)]Man(b1-4)GlcNAc(b1-4)GlcNAc
Procedure, shortened: as §1

[14] = target: Man(a1-6)Man
Procedure, shortened: as §1

[15] = target: Neu5Ac(a2-3)Gal(b1-3)GlcNAc(b1-6)GalNAc
Procedure, shortened: as §1

[16] = target: Neu5Ac(a2-3)Gal(b1-3)[Fuc(a1-4)]GlcNAc
Procedure, shortened: as §1

[17] = target: Neu5Ac(a2-3)GalNAc(b1-4)GlcNAc
Procedure, shortened: as §1

[18] = target: Neu5Ac(a2-3)[GalNAc(b1-4)]Gal(b1-4)GlcNAc(b1-3)GalNAc
Procedure, shortened: as §1

[19] = target: Neu5Ac(a2-6)Gal(b1-4)GlcNAc(b1-2)Man
Procedure, shortened: as §1

[20] = target: Neu5Ac(a2-6)Gal(b1-4)GlcNAc(b1-2)Man(a1-3)Man(b1-4)GlcNAc(b1-4)GlcNAc
Procedure, shortened: as §1

[21] = target: Neu5Ac(a2-6)Gal(b1-4)GlcNAc(b1-2)Man(a1-6)[GlcNAc(b1-2)Man(a1-3)]Man(b1-4)GlcNAc(b1-4)GlcNAc
Procedure, shortened: as §1

[22] = target: Neu5Ac(a2-6)Gal(b1-4)GlcNAc(b1-2)Man(a1-6)[Man(a1-3)]Man(b1-4)GlcNAc(b1-4)GlcNAc
Procedure, shortened: as §1

[23] = target: Neu5Ac(a2-6)Gal(b1-4)GlcNAc(b1-3)GalNAc
Procedure, shortened: as §1

[24] = target: Neu5Ac(a2-6)GlcNAc(b1-4)GlcNAc(b1-4)GlcNAc
Procedure, shortened: as §1

[25] = target: Fuc(a1-2)Gal(b1-3)GalNAc(b1-3)Gal
Procedure, shortened: as §1

[26] = target: Fuc(a1-2)Gal(b1-3)GalNAc(b1-3)Gal(a1-4)Gal(b1-4)Glc
Procedure, shortened: as §1

[27] = target: Fuc(a1-2)Gal(b1-3)GlcNAc(b1-3)[Gal(b1-4)GlcNAc(b1-6)]Gal(b1-4)Glc
Procedure, shortened: as §1

[28] = target: Fuc(a1-2)Gal(b1-4)[Fuc(a1-3)]GlcNAc(b1-3)GalNAc
Procedure, shortened: as §1

[29] = target: Fuc(a1-2)[Gal(a1-3)]Gal(b1-4)GlcNAc(b1-2)Man(a1-3)[Fuc(a1-2)[Gal(a1-3)]Gal(b1-4)GlcNAc(b1-2)Man(a1-6)]Man(b1-4)GlcNAc(b1-4)[Fuc(a1-6)]GlcNAc
Procedure, shortened: as §1

[30] = target: Fuc(a1-2)[GalNAc(a1-3)]Gal(b1-4)[Fuc(a1-3)]GlcNAc
Procedure, shortened: as §1

[31] = target: Fuc(a1-3)[Gal(b1-4)]GlcNAc(b1-2)Man(a1-3)[Fuc(a1-3)[Gal(b1-4)]GlcNAc(b1-2)Man(a1-6)]Man(b1-4)GlcNAc(b1-4)[Fuc(a1-6)]GlcNAc
Procedure, shortened: as §1

[32] = target: Fuc(a1-3)[Gal(b1-4)]GlcNAc(b1-3)Gal(b1-3)[Fuc(a1-4)]GlcNAc
Procedure, shortened: as §1

[33] = target: Fuc(a1-3)[Gal(b1-4)]GlcNAc6S
Procedure, shortened: as §1

[34] = target: Gal(a1-2)Gal
Procedure, shortened: as §1

[35] = target: Gal(a1-3)Gal(b1-3)GlcNAc
Procedure, shortened: as §1

[36] = target: Gal(a1-3)Gal(b1-3)GlcNAc(b1-3)GalNAc
Procedure, shortened: as §1

[37] = target: Gal(a1-3)Gal(b1-4)GlcNAc(b1-6)GalNAc
Procedure, shortened: as §1

[38] = target: Gal(b1-2)Gal
Procedure, shortened: as §1

[39] = target: Gal(b1-3)GalNAc(a1-3)[Fuc(a1-2)]Gal(b1-4)Glc
Procedure, shortened: as §1

[40] = target: Gal(b1-3)GalNAc(b1-3)Gal(a1-4)Gal(b1-4)Glc
Procedure, shortened: as §1

[41] = target: Gal(b1-3)GlcNAc(b1-6)[Gal(b1-3)]GalNAc
Procedure, shortened: as §1

[42] = target: Gal(b1-3)[Neu5Ac(a2-6)]GalNAc
Procedure, shortened: as §1

[43] = target: Gal(b1-4)GlcNAc(b1-2)Man
Procedure, shortened: as §1

[44] = target: Gal(b1-4)GlcNAc(b1-3)Gal(b1-4)GlcNAc(b1-2)Man(a1-3)[Gal(b1-4)GlcNAc(b1-3)Gal(b1-4)GlcNAc(b1-2)Man(a1-6)]Man(b1-4)GlcNAc(b1-4)GlcNAc
Procedure, shortened: as §1

[45] = target: Gal(b1-4)GlcNAc(b1-3)Gal(b1-4)GlcNAc(b1-3)Gal(b1-4)GlcNAc(b1-2)Man(a1-3)[Gal(b1-4)GlcNAc(b1-3)Gal(b1-4)GlcNAc(b1-3)Gal(b1-4)GlcNAc(b1-2)Man(a1-6)]Man(b1-4)GlcNAc(b1-4)GlcNAc
Procedure, shortened: as §1

[46] = target: Gal(b1-4)GlcNAc(b1-3)Gal(b1-4)GlcNAc(b1-3)Gal(b1-4)GlcNAc(b1-3)Gal(b1-4)GlcNAc(b1-3)Gal(b1-4)GlcNAc(b1-2)Man(a1-3)[Gal(b1-4)GlcNAc(b1-3)Gal(b1-4)GlcNAc(b1-3)Gal(b1-4)GlcNAc(b1-3)Gal(b1-4)GlcNAc(b1-3)Gal(b1-4)GlcNAc(b1-2)Man(a1-6)]Man(b1-4)GlcNAc(b1-4)[Fuc(a1-6)]GlcNAc
Procedure, shortened: as §1

[47] = target: Gal(b1-4)GlcNAc(b1-3)Gal(b1-4)GlcNAc(b1-3)[Gal(b1-4)GlcNAc(b1-3)Gal(b1-4)GlcNAc(b1-6)]GalNAc
Procedure, shortened: as §1

[48] = target: Gal(b1-4)GlcNAc(b1-3)Gal(b1-4)GlcNAc(b1-6)[Gal(b1-3)]GalNAc
Procedure, shortened: as §1

[49] = target: GalNAc3S(b1-4)GlcNAc
Procedure, shortened: as §1

[50] = target: Glc(a1-4)Glc
Procedure, shortened: as §1

[51] = target: GlcA(b1-6)Gal
Procedure, shortened: as §1

[52] = target: GlcNAc(a1-4)Gal(b1-3)GlcNAc
Procedure, shortened: as §1

[53] = target: GlcNAc(a1-4)Gal(b1-4)GalNAc
Procedure, shortened: as §1

B1: FimA-N3 (Actinomyces oris) (protein)
chain: MHHHHHHSSGVDLGTENLYFQSNAGLQGAQFQLYKAKNAYANTCSNEKEGAPIAINGQTTLTTDAQGAIDIKGLFISDSIDGADRDNQVNAMERCYVLVETKAPAGYVLPAGNGAATPVKVKAGEETTDN
- glycan array binding signal (z-score) [1]: 4.34
- glycan array binding signal (z-score) [2]: -0.339
- glycan array binding signal (z-score) [3]: -0.446
- glycan array binding signal (z-score) [4]: 2.63
- glycan array binding signal (z-score) [5]: -0.022
- glycan array binding signal (z-score) [6]: -0.527
- glycan array binding signal (z-score) [7]: -0.394
- glycan array binding signal (z-score) [8]: -0.252
- glycan array binding signal (z-score) [9]: 3.03
- glycan array binding signal (z-score) [10]: 0.202
- glycan array binding signal (z-score) [11]: -0.047
- glycan array binding signal (z-score) [12]: -0.315
- glycan array binding signal (z-score) [13]: -0.253
- glycan array binding signal (z-score) [14]: 3.05
- glycan array binding signal (z-score) [15]: 0.038
- glycan array binding signal (z-score) [16]: 15.7
- glycan array binding signal (z-score) [17]: -0.492
- glycan array binding signal (z-score) [18]: -0.212
- glycan array binding signal (z-score) [19]: -0.531
- glycan array binding signal (z-score) [20]: -0.045
- glycan array binding signal (z-score) [21]: 0.223
- glycan array binding signal (z-score) [22]: 0.03
- glycan array binding signal (z-score) [23]: -0.16
- glycan array binding signal (z-score) [24]: 2.65

B2: Pbx1CASH domain (Cryptococcus neoformans) (protein)
chain: MDETKPLWGNPRADGISLACKDSIVERNVVYDATDGAIVLFGSAGSTVKNNHVYARTRVILGGINLVDYEPWDGDYTNVKVHHNHLYALGRYFKVGIVIGPASWSDDTESVVHSASVTDNEFSGGYWGYGIVVASAKNFEVLRNKVIWDGEQGVARFSGVPGS
- glycan array binding signal (z-score) [25]: 1.37
- glycan array binding signal (z-score) [26]: 0.581
- glycan array binding signal (z-score) [27]: 0.324
- glycan array binding signal (z-score) [28]: 2.39
- glycan array binding signal (z-score) [29]: -0.277
- glycan array binding signal (z-score) [30]: -0.042
- glycan array binding signal (z-score) [31]: -0.469
- glycan array binding signal (z-score) [32]: 0.08
- glycan array binding signal (z-score) [33]: 0.01
- glycan array binding signal (z-score) [34]: -0.625
- glycan array binding signal (z-score) [35]: -0.681
- glycan array binding signal (z-score) [36]: -0.095
- glycan array binding signal (z-score) [37]: -0.006
- glycan array binding signal (z-score) [38]: -0.215
- glycan array binding signal (z-score) [39]: 0.601
- glycan array binding signal (z-score) [40]: 0.926
- glycan array binding signal (z-score) [41]: 1.3
- glycan array binding signal (z-score) [42]: -0.674
- glycan array binding signal (z-score) [43]: 0.337
- glycan array binding signal (z-score) [44]: 5.46
- glycan array binding signal (z-score) [45]: 3.17
- glycan array binding signal (z-score) [46]: -0.419
- glycan array binding signal (z-score) [47]: 4.67
- glycan array binding signal (z-score) [48]: 2.73
- glycan array binding signal (z-score) [5]: -0.736
- glycan array binding signal (z-score) [49]: -0.852
- glycan array binding signal (z-score) [50]: -0.667
- glycan array binding signal (z-score) [51]: -0.6
- glycan array binding signal (z-score) [52]: -0.187
- glycan array binding signal (z-score) [53]: 0.311
